Reference: PubChem BioAssay AID1159580 (chemical genetic matrix, 2015)
Out of some 5,500 compounds screened, about 2,000 (36%) were called active. Another 18% or so got no clear call; they are omitted. Cut-off read from the data, not from the text of the source: active = normalized growth mostly below about 0.91 (no sharp cut-off); inconclusive = no clear call, values can overlap the other calls; inactive = mostly above about 0.92. The list shows a part of the results.

Assay: chemical genetic growth profiling, strain panel (AID 1159580);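 note: tested at 20 µM; growth read once vehicle control cultures reached saturation at 30 °C; 1 = growth at the plate median or of vehicle wells; lower values mean less growth of the strain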
Conditions: growth OD
[1] = S. cerevisiae deletion strains, locus YAL013W, strain DEP1, active compounds read low
[2] = S. cerevisiae deletion strains, locus YBR229C, strain ROT2, active compounds read low
[3] = S. cerevisiae deletion strains, locus YDL101C, strain DUN1, active compounds read low
[4] = S. cerevisiae deletion strains, locus YDL134C, strain PPH21, active compounds read low
[5] = S. cerevisiae deletion strains, locus YDR150W, strain NUM1, active compounds read low
[6] = S. cerevisiae deletion strains, locus YEL061C, strain CIN8, active compounds read low
[7] = S. cerevisiae deletion strains, locus YGR078C, strain PAC10, active compounds read low
[8] = S. cerevisiae deletion strains, locus YHR030C, strain SLT2, active compounds read low
[9] = S. cerevisiae deletion strains, locus YHR087W, strain rtc3, active compounds read low
[10] = S. cerevisiae deletion strains, locus YJR043C, strain POL32, active compounds read low
[11] = S. cerevisiae deletion strains, locus YJR075W, strain HOC1, active compounds read low
[12] = S. cerevisiae deletion strains, locus YKL190W, strain CNB1, active compounds read low
[13] = S. cerevisiae deletion strains, locus YLR039C, strain RIC1, active compounds read low
[14] = S. cerevisiae deletion strains, locus YLR058C, strain SHM2 (second series), active compounds read low
[15] = S. cerevisiae deletion strains, locus YLR085C, strain ARP6, active compounds read low
[16] = S. cerevisiae deletion strains, locus YLR262C, strain YPT6, active compounds read low
[17] = S. cerevisiae deletion strains, locus YML094W, strain GIM5, active compounds read low
[18] = S. cerevisiae deletion strains, locus YMR219W, strain ESC1, active compounds read low
[19] = S. cerevisiae deletion strains, locus YMR263W, strain SAP30, active compounds read low
[20] = S. cerevisiae deletion strains, locus YNL153C, strain GIM3, active compounds read low
[21] = S. cerevisiae deletion strains, locus YNL298W, strain CLA4 (second series), active compounds read low
[22] = S. cerevisiae deletion strains, locus YNL322C, strain KRE1, active compounds read low
[23] = S. cerevisiae deletion strains, locus YNR030W, strain Alg12, active compounds read low
[24] = S. cerevisiae deletion strains, locus YPL055C, strain LGE1, active compounds read low
[25] = S. cerevisiae deletion strains, locus YPL241C, strain CIN2, active compounds read low
[26] = S. cerevisiae deletion strains, locus YPR135W, strain CTF4, active compounds read low
[27] = S. cerevisiae deletion strains, locus YMR307W, strain GAS1, active compounds read low
[28] = S. cerevisiae deletion strains, locus YOL006C, strain TOP1, active compounds read low

Measured: normalized growth

Cc1cccc(Cn2c(C)c(C)c(S(=O)(=O)c3ccccc3)c2N)c1C
active: [15] 1.24 [resistant]
inactive: [1] 1.03 | [2] 1.01 | [3] 0.98 | [4] 0.978 | [5] 1.01 | [6] 0.998 | [7] 1.03 | S. cerevisiae deletion strains, locus YGR229C, strain SMI1, active compounds read low 0.984 | [8] 0.917 | [9] 1.01 | S. cerevisiae deletion strains, locus YJL187C, strain SWE1, active compounds read low 0.996 | [10] 1 | [11] 0.996 | [12] 0.987 | [13] 0.803 | [14] 0.999 | [16] 0.873 | [17] 1.05 | [18] 1.01 | [19] 1.01 | S. cerevisiae deletion strains, locus YNL128W, strain TEP1, active compounds read low 0.998 | [20] 1.04 | [21] 0.98 | [22] 1 | [23] 1.01 | [24] 1.06 | [25] 1.03 | [26] 1.16

CCCS(=O)(=O)c1c(C)c(C)n(Cc2ccccc2)c1N
active: [15] 1.27 [resistant]
inactive: [1] 1.02 | [2] 1.01 | [3] 0.972 | [4] 0.999 | [5] 1 | [6] 0.999 | [7] 1 | [8] 1.06 | [9] 1 | [10] 0.997 | [11] 0.99 | [13] 1.05 | [14] 1 | [16] 1.03 | [17] 1.04 | [18] 1 | [19] 0.999 | [27] 1.14 | [20] 1 | [21] 1.02 | [22] 0.999 | [23] 1.02 | [28] 1.2 | [24] 1.06 | [25] 1.1 | [26] 1.15

CC1=C(/C=C/C(C)=C/C=C/C(C)=C/C=C/C=C(C)/C=C/C=C(C)/C=C/C23OC2(C)CC(O)CC3(C)C)C(C)(C)CC(O)C1 (stereo not drawn)
inactive: S. cerevisiae deletion strains, locus YBR021W, strain FUR4, active compounds read low 1 | [2] 1.01 | S. cerevisiae deletion strains, locus YCL029C, strain bik1, active compounds read low 1.02 | S. cerevisiae deletion strains, locus YDL035C, strain GPR1, active compounds read low 1.01 | S. cerevisiae deletion strains, locus YDL074C, strain BRE1, active compounds read low 1.03 | [3] 1.01 | S. cerevisiae deletion strains, locus YDL185W, strain tfp1, active compounds read low 1 | S. cerevisiae deletion strains, locus YDL192W, strain arf1, active compounds read low 1 | S. cerevisiae deletion strains, locus YDR101C, strain arx1, active compounds read low 1.01 | S. cerevisiae deletion strains, locus YDR162C, strain NBP2, active compounds read low 0.997 | S. cerevisiae deletion strains, locus YDR318W, strain mcm21, active compounds read low 1.01 | S. cerevisiae deletion strains, locus YDR388W, active compounds read low 1.01 | S. cerevisiae deletion strains, locus YDR502C, strain sam2, active compounds read low 1.02 | [6] 1.01 | S. cerevisiae deletion strains, locus YER110C, active compounds read low 1.02 | S. cerevisiae deletion strains, locus YER155C, strain BEM2, active compounds read low 1.01 | S. cerevisiae deletion strains, locus YER167W, strain BCK2, active compounds read low 1.02 | S. cerevisiae deletion strains, locus YGL078C, strain dbp3, active compounds read low 0.995 | S. cerevisiae deletion strains, locus YGL086W, strain mad1, active compounds read low 1.05 | S. cerevisiae deletion strains, locus YGL248W, strain PDE1, active compounds read low 1 | S. cerevisiae deletion strains, locus YGR135W, strain pre9, active compounds read low 0.982 | S. cerevisiae deletion strains, locus YGR252W, strain gcn5, active compounds read low 0.987 | [8] 1.01 | S. cerevisiae deletion strains, locus YHR079C, strain IRE1 (second series), active compounds read low 1 | S. cerevisiae deletion strains, locus YHR094C, strain hxt1, active compounds read low 1.01 | S. cerevisiae deletion strains, locus YHR129C, strain ARP1, active compounds read low 1.02 | S. cerevisiae deletion strains, locus YHR200W, strain rpn10, active compounds read low 1.01 | S. cerevisiae deletion strains, locus YIL066C, strain RNR3, active compounds read low 1.01 | S. cerevisiae deletion strains, locus YIL073C, strain SPO22, active compounds read low 1.1 | S. cerevisiae deletion strains, locus YIL125W, strain kgd1, active compounds read low 1.01 | S. cerevisiae deletion strains, locus YIR030C, strain dcg1, active compounds read low 1.01 | S. cerevisiae deletion strains, locus YJL095W, strain BCK1, active compounds read low 0.998 | S. cerevisiae deletion strains, locus YJL134W, strain LCB3, active compounds read low 1.01 | S. cerevisiae deletion strains, locus YJL168C, strain set2, active compounds read low 1.01 | S. cerevisiae deletion strains, locus YJL187C, strain SWE1 (second series), active compounds read low 1 | [10] 0.999 | S. cerevisiae deletion strains, locus YKL009W, strain mrt4, active compounds read low 1.03 | S. cerevisiae deletion strains, locus YKL068W, active compounds read low 1 | S. cerevisiae deletion strains, locus YKL085W, strain MDH1 (second series), active compounds read low 1.01 | S. cerevisiae deletion strains, locus YKL085W, strain MDH1, active compounds read low 1.01 | [12] 1.01 | S. cerevisiae deletion strains, locus YKR001C, strain vps1, active compounds read low 1.04 | [13] 1.01 | S. cerevisiae deletion strains, locus YLR058C, strain SHM2, active compounds read low 1.01 | S. cerevisiae deletion strains, locus YLR102C, strain apc9, active compounds read low 1.02 | [16] 0.973 | S. cerevisiae deletion strains, locus YLR268W, strain sec22, active compounds read low 1.02 | S. cerevisiae deletion strains, locus YLR330W, strain CHS5, active compounds read low 1.02 | S. cerevisiae deletion strains, locus YLR342W, strain FKS1 (second series), active compounds read low 1.06 | S. cerevisiae deletion strains, locus YLR371W, strain rom2, active compounds read low 1.01 | S. cerevisiae deletion strains, locus YLR418C, strain cdc73, active compounds read low 1 | S. cerevisiae deletion strains, locus YML016C, strain PPZ1, active compounds read low 1.01 | S. cerevisiae deletion strains, locus YML032C, strain rad52, active compounds read low 1 | S. cerevisiae deletion strains, locus YML124C, strain tub3, active compounds read low 1 | S. cerevisiae deletion strains, locus YMR078C, strain ctf18, active compounds read low 1.02 | S. cerevisiae deletion strains, locus YMR223W, strain ubp8, active compounds read low 1.01 | [19] 1.01 | [27] 1.02 | S. cerevisiae deletion strains, locus YNL067W, strain RPL9B, active compounds read low 1 | [20] 0.994 | S. cerevisiae deletion strains, locus YNL233W, strain BNI4, active compounds read low 1.02 | S. cerevisiae deletion strains, locus YNL250W, strain rad50, active compounds read low 1.01 | S. cerevisiae deletion strains, locus YNL271C, strain bni1, active compounds read low 1 | S. cerevisiae deletion strains, locus YNL298W, strain CLA4, active compounds read low 0.991 | S. cerevisiae deletion strains, locus YNL307C, strain MCK1, active compounds read low 1.01 | [22] 1.01 | S. cerevisiae deletion strains, locus YNR052C, strain pop2, active compounds read low 1 | [28] 1.11 | S. cerevisiae deletion strains, locus YOL012C, strain htz1 0.925 | S. cerevisiae deletion strains, locus YOL147C, strain pex11, active compounds read low 1.01 | S. cerevisiae deletion strains, locus YOR061W, strain CKA2, active compounds read low 1.02 | S. cerevisiae deletion strains, locus YOR069W, strain VPS5, active compounds read low 1.02 | S. cerevisiae deletion strains, locus YOR136W, strain idh2, active compounds read low 1 | S. cerevisiae deletion strains, locus YOR144C, strain elg1, active compounds read low 0.998 | S. cerevisiae deletion strains, locus YOR184W, strain ser1, active compounds read low 1.03 | S. cerevisiae deletion strains, locus YOR316C, strain cot1, active compounds read low 1.03 | S. cerevisiae deletion strains, locus YPR119W, strain clb2, active compounds read low 0.994 | S. cerevisiae deletion strains, locus YPR141C, strain kar3, active compounds read low 1.01 | S. cerevisiae deletion strains, locus YPR163C, strain tif3, active compounds read low 1.01 | S. cerevisiae deletion strains, locus YPR167C, strain met16, active compounds read low 1.01 | S. cerevisiae deletion strains, strain wtn01, active compounds read low 1.02 | S. cerevisiae strains, strain wild type, active compounds read low 1.01
